Laboratory results from PubChem BioAssay.
The source made the active and inactive calls.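 Rule for the calls: active = viability increase at or above a cutoff of the median across tested compounds plus 3 SD (cut at about 8.5% in these data, passing the limit was not always enough); inconclusive = some gains above the cutoff, reason not given; inactive = the rest.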

Assay: viability gain of MRP-1-high H69AR cells under doxorubicin, pilot screen, MRP-1 activator project, CellTiter-Glo, duplicate (AID 807);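 note: compound pretreatment 18-22 h then 72 h combined with doxorubicin; 0% = doxorubicin alone and 100% = vehicle without doxorubicin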
Conditions: H69AR viability with doxorubicin, CellTiter-Glo luminescence; at 10 µM; active compounds read high

Row | Structure (SMILES) | viability increase
1 | Nc1nc(N2CCCCC2)nc(N(c2ccccc2)c2ccccc2)n1 | -1.3% (inactive)
2 | O=C1c2ccccc2C(Nc2cccnc2)N1Cc1ccccc1Cl (centres undefined) | -3.57% (inactive)
3 | CCN1CCN(c2nc3c(c(=O)[nH]c(=O)n3C)n2CCSc2nc3ccccc3s2)CC1 | -1.2% (inactive)
4 | COc1cc(C(O)c2nc3ccccc3n2C)cc(OC)c1OC (centres undefined) | -0.62% (inactive)
5 | CCOC(=O)N1CCC(Nc2nc3ccccc3n3cnnc23)CC1 | -4.12% (inactive)
6 | COc1ccc(C2C(C(C)=O)=C(C)N=c3s/c(=C/c4ccc5c(c4)OCO5)c(=O)n32)cc1 (centres undefined) | 3.84% (inactive)
7 | CCOC(=O)C1=C(C)N(C)C(=O)NC1c1ccccc1OC (centres undefined) | 0.16% (inactive)
8 | CCCCS(=O)(=O)NC1=NCN(CCOC(=O)c2ccccc2)CN1 | -2.67% (inactive)
9 | COc1ccc(-n2c(Cc3cccn3C)nnc2SCC(=O)Nc2cccc(Cl)c2)cc1 | -1.93% (inactive)
10 | CCC1CCCCN1C(=O)CSc1nnc(-c2ccc(OC)cc2)o1 (centres undefined) | -1.66% (inactive)
11 | COc1ccc(N(CC(=O)Nc2ccc3c(c2)OCO3)S(=O)(=O)c2c(C)nn(C)c2C)cc1 | -2.78% (inactive)
12 | CCOc1ccc(C2CC(c3ccccc3C)n3nc(N)nc3N2)cc1 (centres undefined) | -1.27% (inactive)
13 | Cc1cc(N)n2nc(-c3ccccc3)cc2n1 | -3.46% (inactive)
14 | CCCCCn1c(CCNC(=O)CCC)nc2ccccc21 | -1.41% (inactive)
15 | O=C(c1ccc2c(c1)OCCO2)N1CCCCC1 | -1.22% (inactive)
16 | O=C(NCCc1c[nH]c2ccccc12)c1cnc2n(c1=O)CCS2 | -3.94% (inactive)
17 | CCc1cc(=O)n2[nH]c(C)c(-c3ccccc3OC)c2n1 | -3.04% (inactive)
18 | Cc1ccc(CSc2nc3c(c(=O)[nH]2)CCC3)cc1 | -0.74% (inactive)
19 | CN(CCNS(=O)(=O)c1ccc2c(c1)oc(=O)n2C)Cc1ccccc1 | -1.52% (inactive)
20 | COc1ccc(-c2nnc(SCC(=O)NC(C)c3ccccc3)o2)cc1 (centres undefined) | -3.41% (inactive)

Row | Structure (SMILES) | viability increase
21 | CCOc1ccc(Cn2nnc(C(=O)Nc3cc(C)cc(C)c3)c2N)cc1 | -3.02% (inactive)
22 | CCCCCn1c(CN2CCN(C(=O)c3ccco3)CC2)nc2c1c(=O)n(C)c(=O)n2C | -2.57% (inactive)
23 | CCN1CCN(Cc2ccc(NC(=O)Nc3ccccc3)cc2)CC1 | 0.37% (inactive)
24 | CCCN(CCC)C(=O)c1c(C)[nH]c(C(=O)OCC)c1C | -3.62% (inactive)
25 | COc1cccc(C2CC(c3c(Cl)cccc3Cl)n3nc(N)nc3N2)c1 (centres undefined) | -0.07% (inactive)
26 | Cc1c(C(=O)OCc2ccccc2)[nH]c2c1C(=O)CC(c1ccco1)C2 (centres undefined) | -4.85% (inactive)
27 | Cn1c(=O)c2c(nc(SCCOc3ccc4ccc(=O)oc4c3)n2C)n(C)c1=O | 1.22% (inactive)
28 | COc1ccc(NC(=O)CN(c2cc(C)cc(C)c2)S(=O)(=O)c2c(C)noc2C)cc1OC | -2.49% (inactive)
29 | CCOc1ccc(N2CC(C(=O)Nc3ccccc3OC)CC2=O)cc1 (centres undefined) | -1.73% (inactive)
30 | CC(C)CNc1oc(-c2ccc(F)cc2)nc1C#N | 1.69% (inactive)
31 | O=C(Nc1nnc(N2CCCCCC2)s1)c1cc(-c2ccc(Br)cc2)on1 | 2.89% (inactive)
32 | Cc1ccc(N=Cc2ccc[nH]2)c(O)c1 | -4.28% (inactive)
33 | CCCOC(=O)c1[nH]c2c(c1C)C(=O)CC(c1cc(OC)c(OC)c(OC)c1)C2 (centres undefined) | 1.98% (inactive)
34 | C=CCSc1nc2sc(C)c(C)c2c(=O)[nH]1 | 0.97% (inactive)
35 | O=C(c1ccc(Br)cc1)N1CCN(S(=O)(=O)c2ccccc2)CC1 | -1.15% (inactive)
36 | CN(C(=O)c1ccco1)c1nnc(C23CC4CC(CC(C4)C2)C3)s1 | -7.07% (inactive)
37 | COc1ccc(-c2nc3c(n2O)CCC/C3=N\O)cc1 | -4.71% (inactive)
38 | CC1CCC(NC(=O)C2(C)CCC(=O)N2Cc2cccnc2)CC1 (centres undefined) | 1.23% (inactive)
39 | Cc1cnc(NC(=O)CSc2nnc(COc3c(C)cccc3C)o2)s1 | -0.06% (inactive)
